# ± gives the uncertainty stated by the source.
# System: human primary fetal neurons
# Test: surviving MAP-2+ neurons after FeSO4 challenge with drug pre-treatment, relative to untreated control (% of untreated control); higher = more neuroprotection against iron toxicity
# Settings: 10 µM; FeSO4 concentration 25-50 µM; 24 h
# Description: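 Human fetal primary neurons (96-well, AIM-V serum-free medium) were pre-treated for 1 h with each NINDS Custom Collection II drug at 10 µM, then challenged with FeSO4 (25 or 50 µM). After 24 h they were fixed, stained with anti-MAP-2 and counted by automated imaging (ImageXpress/MetaXpress). MAP-2+ neuron counts were normalised to untreated control wells (100%); values are the mean of 1-4 independent experiments, each in quadruplicate.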
row,Compound,surviving MAP-2+ neurons
1,Cc1ccc(O)cc1.Cc1cccc(O)c1.Cc1ccccc1O,6.04 ± 1.1
2,CN(C)CCOC(c1ccccc1)c1ccccc1.Cn1c(=O)c2[nH]c(Cl)nc2n(C)c1=O,36.5 ± 5.3

# — the supplement of paper PMC5736601
